High-throughput results: PubChem, National Center for Advancing Translational Sciences (NCATS)
In the library only some 4.7% were active in any assay of this set; here they are far more common.
TRHR agonist-1: agonists of human TRH receptor. P34981. TRHR cells, calcium flux fluo-8, FDSS agonist mode. activation, % at 2 µM. 360,000 tested, 0.18% active. AID 493084; in the data active = activation above about 30%; note: 0% is about no effect
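Fluo-8-loaded TRHR cells; 10 s baseline, compound added, kinetic Ca2+ fluorescence read 1/s, agonist mode.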
D1 ag: human D1 receptor agonism | P21728 | AID 504660 | 360,000 tested, 1% active | HEK293 T-REx D1 cells, calcium flux, agonist mode | activation, % at 2 µM; in the data active = activation above about 30%; note: 0% is about no effect
Target sequence (P21728 whole entry, looked up): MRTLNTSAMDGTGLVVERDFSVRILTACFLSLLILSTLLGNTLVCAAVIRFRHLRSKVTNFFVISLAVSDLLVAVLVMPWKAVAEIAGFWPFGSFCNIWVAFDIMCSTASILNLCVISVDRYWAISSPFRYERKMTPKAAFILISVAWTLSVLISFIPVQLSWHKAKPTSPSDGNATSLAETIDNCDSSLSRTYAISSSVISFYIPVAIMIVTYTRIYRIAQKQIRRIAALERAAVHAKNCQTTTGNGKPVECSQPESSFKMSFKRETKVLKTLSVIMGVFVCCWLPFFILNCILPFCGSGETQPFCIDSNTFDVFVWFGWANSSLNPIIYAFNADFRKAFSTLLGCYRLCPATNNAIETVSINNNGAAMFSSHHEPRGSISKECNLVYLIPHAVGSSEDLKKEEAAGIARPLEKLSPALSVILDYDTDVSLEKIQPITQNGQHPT
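Inducible HEK293 T-REx D1 cells, force-coupled to calcium signalling, were plated at 4000 cells/well with tetracycline and held overnight at 30 C. After no-wash calcium dye loading, compound-evoked calcium rise over 180 s flagged agonists.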
D1 PAM: enhances dopamine response at the human D1 receptor. P21728. HEK293 TREx D1 cells, calcium flux, dopamine EC20 potentiation. potentiation, % at 10 µM. 360,000 tested, 0.036% active; in the data active = potentiation above about 30%; note: 0% is about no effect
D1 antagonist: antagonists of human D1 dopamine receptor | activity change, negative = inhibition, % at 10 µM | AID 504652 | HEK293 TREx D1 cells, calcium flux, dopamine EC80; hits give low values | 360,000 tested, 3.2% active; in the data active = activity change below about -30%; note: % is set by controls: 0 for no effect and ±100 for the full control effect
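Compound effects on dopamine-evoked calcium signalling were measured in tetracycline-induced HEK293 Trex D1 cells. Dopamine at EC80 followed a 180 s compound pre-read, and fluorescence was tracked kinetically for 180 s more.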
TRHR enhancer-1: TRH receptor (human) allosteric enhancement. TRHR cells, fluo-8 calcium fluorescence, EC20 TRH enhancement. enhancement, % at 2 µM. 360,000 tested, 0.66% active; in the data active = enhancement above about 30%; note: 0% is about no effect
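Enhancer read-out: after compound pinning and an initial kinetic agonist-mode read, an EC20 of TRH (10 nM final) was injected and fluo-8 calcium signal (Ex 480/Em 530) followed at 1 s/cycle for 100 cycles in TRHR-expressing cells.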
TRHR enhancer-2: human TRH receptor allosteric enhancement confirmation. shares compounds with TRHR enhancer-1. TRH receptor cell assay, enhancer confirmation qHTS. activity change, negative = inhibition, % at 46.1 µM. 970 tested, under 10 active;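 note: compound effect scored on response to added TRH at EC20 of 10 nM; 0% is about no effect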
TRHR agonist-2: human TRH receptor agonism confirmation; TRHR-expressing cells, agonist activation read-out; 970 tested, 8% active; Potency, µM (titrated, usually from 46.1 µM), inactives show at the highest dose activation, most hits filed as activators; shares compounds with TRHR enhancer-1; note: potency is the fitted concentration of half-maximal effect; 0% is about no effect; nearly all actives have a fitted effect of over 75% in size
* hit, by the source's call; u = inconclusive; x = no result given. Unless noted, calls come from the whole dose curve; as a rule, active = well fitted curve in the direction sought with a large enough effect; inconclusive = small, poorly fitted or top-dose-only effect, or another doubt; inactive = no such curve, though single readings can be large; an effect the other way counts as inactive or inconclusive.

SMILES	TRHR agonist-1	D1 ag	D1 PAM	D1 antagonist	TRHR enhancer-1	TRHR enhancer-2	TRHR agonist-2
CC1(C)Cc2c(sc(NC(=O)c3ccc4ncsc4c3)c2C(N)=O)C(C)(C)N1	0	2	0	1	44*	9	0%
Cc1[nH]n(-c2ccccc2)c(=O)c1C=NC1CCCCC1	0	-2	-6	-6	44*	-3	1%
COC(=O)C1=C(C)N(c2ccc(OC)cc2)C(C)=C(C(=O)OC)C1c1ccc(OC)cc1	0	4	1	-20	41*	-5	-1%
CCOc1ccccc1CNS(=O)(=O)c1ccc2[nH]c(=O)ccc2c1	0	2	1	-4	1	x	x
Cc1cc(C(=O)C(=O)Nc2nnc(C(C)C)s2)c(C)n1-c1ccccc1	0	8	-2	-10	4	x	x
O=C(N/C(=C/c1ccc(Br)cc1)C(=O)N1CCOCC1)c1ccc(Br)o1	-1	1	-16	-17	97*	-2	1%
COc1ccc(Cn2nnnc2C(c2ccccc2)N2CCN(C3CCCC3)CC2)cc1 (centres undefined)	0	30	-3	-6	48*	-2	8%
S=c1nc(-c2sccc2OCc2ccc(Cl)cc2Cl)[nH][nH]1	0	-1	-5	-26	51*	u	1%
COc1ccc(-c2cc(C(=O)NCCN3CCOCC3)c3cc(C(C)C)ccc3n2)cc1	3	4	1	2	47*	1	1%
Cc1cc(NC(=O)CCN2C(=O)c3ccccc3C2=O)no1	-1	2	-3	1	56*	0	-1%
CN1CCN(CCCNC(=O)c2cnn(-c3ccc(F)cc3)c2-n2cccc2)CC1	0	1	-1	18	4	x	x
CN1CC(=O)N/C1=N\C(=O)Nc1ccc(O)cc1	1	4	2	2	54*	-3	-1%
O=C(COc1ccccc1)NNC(=S)NC(=O)c1ccccc1	0	2	-4	-4	1	x	x
Cc1ccccc1-c1noc(CCC(=O)Nc2cccc(C)c2C)n1	0	7	0	-1	-12	x	x
OC(CC#CCN1CCCC1)(c1ccccc1)c1ccccc1	1	1	-6	9	-3	x	x
CC(=O)Oc1ccc2c(c1)O/C(=C\c1ccncc1)C2=O	29	65*	0	-2	5	4	u
CCC(CC)c1nn2c(=O)cc(COc3ccc(NC(=O)c4ccccc4C)cc3)nc2s1	1	3	3	-26	3	x	x
COc1ccc(COC(=O)C2=C(C)NC(=O)NC2c2ccccc2)cc1 (centres undefined)	0	6	4	11	44*	-5	0%
O=C(CC1SC(=Nc2ccc(O)cc2)NC1=O)Nc1ccccc1 (centres undefined)	0	1	0	-5	53*	-3	0%
Cc1cc(C)nc(NC(=NCCc2c[nH]c3ccc(Cl)cc23)NC(=O)c2ccccc2C)n1	2	-1	-2	1	-9	x	x
CCn1ncc(Cl)c1C(=O)NC(=S)Nc1ccccc1Br	12	6	-3	-10	2	x	x
Cc1ccc(C)c2[nH]c(=O)c(CN(CC3CCCO3)C(=S)NCc3ccco3)cc12 (centres undefined)	0	1	-2	-4	9	x	x
COc1ccc2[nH]cc(CCNC(=O)c3cnn(-c4ccc(C)cc4)c3C3CCN(C(=O)OC(C)(C)C)CC3)c2c1	0	1	7	6	-5	x	x
O=C(O)C1=C[C@@H](c2csc3ccccc23)C[C@@H](OCCCCO)O1	0	0	0	-23	49*	0	3%
COc1ccc(NC(=O)CC2SC(=Nc3ccccc3)NC2=O)cc1 (centres undefined)	0	1	-2	5	1	x	x
O=C(NCCc1ccc(Cl)cc1)c1ccc(CS(=O)Cc2ccccc2Cl)o1 (centres undefined)	0	7	0	-15	-1	x	x
O=C(NCc1cccc(CNC(=O)C(=O)NCC2CCCO2)c1)C(=O)NCC1CCCO1 (centres undefined)	1	1	-4	-5	42*	1	-1%
Cc1ncoc1C(=O)N1CCCC(CCC(=O)NCc2ccccc2F)C1 (centres undefined)	0	0	-3	6	45*	-7	1%
COc1ccc(-c2c(C#N)c(SCC(=O)Nc3ccc(C)c(C)c3)nc(C)c2C(=O)Nc2ccccc2)cc1OC	0	3	1	-3	4	x	x
